This is an account of results in PubChem BioAssay (NCATS).

The nature of assay [1]: qHTS Screen of the MIPE 4.0 Collection Against Ewings Sarcoma (TC32) (AID 1259256). Also: nearly all actives have a fitted effect of over 45% in size. Also: potency is read from the fitted curve at half-maximal effect. The gist of the method:
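Measured: ATP luminescence (CellTiter-Glo) 10 min after reagent addition, following 48 h drug treatment. Relative luciferase units converted to percent activity, with no-cell wells as full and DMSO wells as zero inhibition.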
Background: Quantitative high-throughput screening tests each substance at several concentrations.

A short description of assay [2]: P-glycoprotein substrates identified in KB-3-1 adenocarcinoma cell line, qHTS therapeutic library screen (AID 1346986). Also: nearly all actives have a fitted effect of over 60% in size. The gist of the method: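 Resistance attributable to P-gp was assessed by comparing AC50 in KB-8-5-11 with parental KB-3-1 and by tariquidar reversal. Cells were exposed 72 h and viability read by CellTiter-Glo.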
Assay [3] can be described thus: P-glycoprotein substrates identified in KB-8-5-11 adenocarcinoma cell line, qHTS therapeutic library screen (AID 1346987). Also: nearly all actives have a fitted effect of over 65% in size. Also: potency is read from the fitted curve at half-maximal effect. The gist of the method:
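KB-8-5-11, a colchicine-selected P-gp-overexpressing KB-3-1 subline, was grown without colchicine for the assay. Cells were seeded at 500 cells/well, dosed in concentration-response and incubated 72 h at 37 degree C, 5% CO2. Viability was read by CellTiter-Glo luminescence.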

Assay [4] can be described thus: Identifying Small Molecule Inhibitors of Pancreatic Cancer Stem Cells (A2780, Spheroid) (AID 1259357).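 Also: spheroids pre-formed over 14 days in stem cell medium on hydrogel; potency is read from the fitted curve at half-maximal effect; compound exposure lasted 48 h before the ATP luminescence read.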 The note with it: Potency: A2780 spheroid viability. The gist of the method: (§1)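 Spheroids grown 14 days in stem cell media on nonadherent hydrogel before screening; cells attached 4 h, then compound exposure 48 h at 37C, 5% CO2. CellTiter-Glo luminescence normalized to DMSO (no inhibition) and no-cell wells (full inhibition).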

Assay [5] is described as follows: Identifying Small Molecule Inhibitors of Pancreatic Cancer Stem Cells (SN12C, Adherent) (AID 1259358).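 Also: potency is read from the fitted curve at half-maximal effect; cell survival measured after 48 h of compound exposure.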 Put shortly: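 After a 4 h attachment period, compounds were pinned into wells and cultures held 48 h under standard incubator conditions. Viability was then measured as CellTiter-Glo luminescence following 10 min at room temperature.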
Assay [6] can be described thus: Identifying Small Molecule Inhibitors of Pancreatic Cancer Stem Cells (Panc1, Spheroid) (AID 1259359).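 Also: potency is read from the fitted curve at half-maximal effect; compound exposure lasted 48 h before reading.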 The note with it: Panc1 spheroid cancer stem cell viability. Put shortly: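 Adherent (2D) versus sphere (3D) formats; spheres generated 14 d in SCM beforehand. Compound transferred by pin tool after 4 h, 48 h incubation, CellTiter-Glo endpoint.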
A short description of assay [7]: Identifying Small Molecule Inhibitors of Pancreatic Cancer Stem Cells (SN12C, Spheroid) (AID 1259360). Also: potency is read from the fitted curve at half-maximal effect. As to conditions: Potency: SN12C spheroid viability. Put shortly: as §1
Assay [8] can be described thus: qHTS assay to identify small molecule inhibitors of chordoma cells - UCH-2 (AID 1259356). Also: series mostly up to about 46 µM.

Values joined by “and” are separate entries in the source; they are usually repeats but may differ in a detail not shown here. Identical values can stand only once. Results filed as inconclusive are left out. Some structures have more than one record in an assay (separate samples or runs), and their calls can disagree. Active and inactive are the calls of the source. Calls follow the shape of the dose curve; as a rule, active = well fitted curve in the direction sought with a large enough effect; inconclusive = small, poorly fitted or top-dose-only effect, or another doubt; inactive = no such curve, though single readings can be large; an effect the other way counts as inactive or inconclusive.

As for `CCCCCCCCCCCC1=C(O)C(=O)C=C(O)C1=O`, the Potency in assay [1] was 23.5 µM (active). For the same compound, the Potency result in assay [2] and in assay [3] was “inactive” in each case.

As to `NC(=O)c1cccc2[nH]c(-c3ccc([C@H]4CCCN4)cc3F)nc12`, the Potency in assay [1] was 11.8 µM (active).

`CC(=O)N(C)C1(c2ccccc2)CCN(CCC[C@]2(c3ccc(Cl)c(Cl)c3)CCCN(C(=O)c3ccccc3)C2)CC1`: the Potency was 26.4 µM (active) in assay [1]; 18.7 µM (active) in assay [4]; 20.9 µM (active) in assay [5]; 10.5 µM (active) and 13 µM (active) in assay [3].

`Clc1ccc(COC(Cn2ccnc2)c2ccc(Cl)cc2Cl)cc1` (stereo not given): the Potency in assay [1] is 18.7 µM (active).

Consider `O=C(O)c1ccc(-c2c[nH]c3ncc(-c4ccccc4)cc23)cc1C1CCCC1`, for which the Potency result in assay [1] and in assay [2] was “inactive” each time. In addition, the Potency entry in assay [3] is “inactive and 3.66 µM (active)”.

Turning to `O=C1C(Cl)=C(NCCN2CCOCC2)C(=O)c2ncccc21`, the Potency in assay [1] is 2.64 µM (active); in assay [4], 9.35 µM (active); in assay [5] it was 6.62 µM (active); in assay [6], 3.72 µM (active); in assay [7], 14.8 µM (active); in assay [3] it was 20.9 µM (active).

Turning to `COc1cc2c(cc1OC)CN(CCc1ccc(NC(=O)c3cc(OC)c(OC)cc3NC(=O)c3cnc4ccccc4c3)cc1)CC2`, in assay [1], the Potency is 5.9 µM (active). The Potency entry in assay [2] and in assay [3] was “inactive” in each case.

Consider `C[N+]1(C)[C@@H]2CC(OC(=O)[C@H](CO)c3ccccc3)C[C@H]1[C@H]1O[C@@H]12` (stereo not given in full), for which the Potency entry in assay [1] and in assay [3] was “inactive” in each case. The outcome in assay [8] was inactive.

With `COc1cc(O)c2c(c1)C(=O)c1cc(C)cc(O)c1C2=O`, the Potency entry in assay [1] and in assay [3] was “inactive” in each case.

On to `COc1ccc(-c2oc3c(CC=C(C)C)c(OC4O[C@H](CO)[C@@H](O)[C@H](O)[C@@H]4O)cc(O)c3c(=O)c2OC2O[C@@H](C)[C@H](O)[C@@H](O)[C@@H]2O)cc1` (stereo not given in full), for which the Potency was 26.4 µM (active) in assay [1] and 23.5 µM (active) in assay [3].

With `CN(C)c1cc(NC(=O)CNC(C)(C)C)c(O)c2c1C[C@@H]1C[C@H]3[C@H](N(C)C)C(=O)C(C(N)=O)=C(O)[C@@]3(O)C(=O)C1=C2O`, the Potency entry in assay [1] and in assay [3] was “inactive” throughout.

As to `C=C1C(=O)OC2C=C(C)CCC=C(C)CCC12` (stereo not given), the Potency in assay [1] is 20.9 µM (active). In addition, the Potency result in assay [3] is “inactive”.

For the compound `COc1ccc2cc(-c3nc(-c4ccc(S(C)=O)cc4)[nH]c3-c3ccncc3)ccc2c1` (stereo not given), the Potency in assay [1] was 20.9 µM (active). In addition, the Potency result in assay [3] is “inactive”.

On to `COc1cc2nc(-c3ccc(N4CCN(C)CC4)cc3)nc(NCCN3CCOCC3)c2cc1OC`, for which the figures for the Potency in assay [1] and in assay [3] were 0.0418 µM (active) and 7.31 µM (active), respectively.

`C[C@]12CC[C@@H]3c4ccc(O)cc4C[C@@H](CCCCCCCCCS(=O)CCCC(F)(F)C(F)(F)F)[C@H]3[C@H]1CC[C@H]2O` (stereo not given in full): the Potency entry in assay [1] and in assay [3] was “inactive” in each case.

For `O=C1c2c(O)cc(O)cc2O[C@H](c2cc(O)c(O)c(O)c2)[C@H]1O`, the Potency entry in assay [1] and in assay [3] was “inactive” throughout.

For the compound `O=C1c2ccccc2-[n+]2ccc3c([nH]c4ccccc43)c21`, the Potency is 0.743 µM (active) in assay [1] and 3.32 µM (active) in assay [3].

`CC(C)C(C)C=CC(C)C1CCC2C3=CC=C4CC(O)CCC4(C)C3CCC21C` (stereo not given): the Potency result in assay [1] and in assay [3] was “inactive” throughout.

On to `COc1ccc(C2Sc3ccccc3N(CCN(C)C)C(=O)C2OC(C)=O)cc1` (stereo not given), for which the Potency entry in assay [1] and in assay [3] was “inactive” in each case.

In the case of `COc1ccc2c(Oc3ccc(NC(=O)c4c(C)n(CC(C)(C)O)n(-c5ccccc5)c4=O)nc3)ccnc2c1`, the Potency in assay [1] is 18.7 µM (active). Further, the Potency entry in assay [3] was “inactive”.

Regarding `Cc1ccn(-c2ccc(-c3ncco3)cc2)c(=O)c1-c1ccc2nc(N)ncc2c1`, the Potency in assay [1] is 3.72 µM (active). Besides, in assay [3], the Potency entry was “inactive”.

In the case of `CC1CCC(C(=O)N(c2cc(C#CC(C)(C)C)sc2C(=O)O)C2CCC(O)CC2)CC1` (stereo not given), the Potency entry in assay [1] and in assay [3] was “inactive” in each case.

In the case of `Cc1c(NC(=O)c2ccc(C(C)(C)C)cc2)cccc1-c1cn(C)c(=O)c(Nc2ccc(C(=O)N3CCOCC3)cc2)n1`, the Potency in assay [1] is 20.9 µM (active). Also, the Potency result in assay [3] was “inactive”.

Consider `CCc1ccc(OCc2ccccc2C(=O)Nc2ccc3nc(C)cc(N)c3c2)cc1`, for which the results for the Potency in assay [1] and in assay [3] were 9.35 µM (active) and 7.43 µM (active), respectively.

With `O=c1cc(-c2ccccc2)oc2cc(O)cc(O)c12`, the Potency entry in assay [1] and in assay [3] was “inactive” each time.

Turning to `O=C(O)c1c(Cl)c(Cl)c(Cl)c(Cl)c1-c1c2cc(I)c(=O)c(I)c-2oc2c(I)c(O)c(I)cc12`, in assay [1], the Potency is 18.7 µM (active). Further, the Potency entry in assay [3] is “inactive”.

Turning to `C[C@]12CCC3c4ccc(O)cc4CCC3C1CCC2=O` (stereo not given in full), the Potency in assay [1] was 6.62 µM (active). Besides, the Potency entry in assay [3] was “inactive”.

Consider `CC(C)(C)OC(=O)N[C@H]1CCCCCC=C[C@@H]2C[C@@]2(C(=O)NS(=O)(=O)C2CC2)NC(=O)[C@@H]2C[C@@H](OC(=O)N3Cc4cccc(F)c4C3)CN2C1=O`, for which the Potency entry in assay [1] and in assay [3] was “inactive” throughout.

Take `CCC(CC)[C@H](NC(C)=O)[C@@H]1[C@H](O)[C@@H](C(=O)O)C[C@@H]1N=C(N)N`: the Potency result in assay [1] and in assay [3] was “inactive” each time.

Consider `COC1CCC(N(C(=O)C2CCC(C)CC2)c2cc(C3=CCCCC3)sc2C(=O)O)CC1` (stereo not given), for which the Potency entry in assay [1] and in assay [3] was “inactive” in each case.

Take `CO[C@H]1C(=O)[C@]2(C)[C@@H](OC)C[C@H]3OC[C@@]3(OC(C)=O)[C@H]2[C@H](OC(=O)c2ccccc2)[C@]2(O)C[C@H](OC(=O)[C@H](O)[C@@H](NC(=O)OC(C)(C)C)c3ccccc3)C(C)=C1C2(C)C`: the Potency result in assay [1] is “inactive”. Moreover, the Potency in assay [3] is 0.001 µM (active).
